# Data from PubChem BioAssay AID624305 (National Center for Advancing Translational Sciences (NCATS), 2012).
# Records with an inconclusive call do not appear. The source made the active and inactive calls. Calls follow the shape of the dose curve; as a rule, active = well fitted activation curve with a large enough effect; inconclusive = small, poorly fitted or top-dose-only effect; inactive = no such curve, though single readings can be large or run the other way.
# Test: qHTS assay for re-activators of p53 using a Luc reporter: Hit Validation; also: nearly all actives have a fitted effect of over 75% in size; as to activation: 0% is about no effect
# Settings: p53-responsive luciferase reporter cells, luminescence, H1299 line expressing heat-sensitive Ala138Val p53; series mostly up to 46.1 µM; activation: at the top concentration
# Method in brief: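 H1299 (p53-null) cells stably carrying p53-A138V and a BP100-luciferase reporter, 1000 cells/well, treated 24 h at 37 deg C. Compounds at several concentrations, 1:5 dilution; nocodazole control; luminescence read after 10 min with detection reagent.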
# Potency is read from the fitted curve at half-maximal effect.
Structure (SMILES),activation,Potency
COc1ccc(CCNC2CCC(c3ccccc3)CC2)cc1 (stereo not drawn),-6.77% (inactive),
CN(C(=O)CSc1nnc(-c2ccco2)o1)C1CCCCC1,-86.5% (inactive),
O=C(CSCC(=O)Nc1cccc([N+](=O)[O-])c1)Nc1ccccc1,-1.56% (inactive),
Clc1ccccc1Nc1nc2ccccc2o1,,5170 nM (active)
COC(=O)c1ccc(-c2nc(-c3cccs3)no2)cc1,,146 nM (active)
CC(C)CNC(=S)Nc1ccc(Oc2ccccc2)cc1,-1.04% (inactive),
Cn1c(CCN2CCCCC2)nc2cc(NC(=O)Nc3ccccc3)ccc21,10.4% (inactive),
OC1(C2(O)CC(c3ccccc3)ON2)CCCCC1 (stereo not drawn),-85.4% (inactive),
CC(C)(C)c1ccc(NC(=O)COC(=O)c2ccc(NS(=O)(=O)c3ccc(F)c(F)c3)cc2)cc1,-88% (inactive),
Cc1cc(C)c2nc(NNC(=O)c3ccc(S(=O)(=O)N4CCCC(C)C4)cc3)sc2c1 (stereo not drawn),-83.9% (inactive),
O=C(NCCC1=CCCCC1)c1ccc(F)c(S(=O)(=O)N2CCOCC2)c1,-84.4% (inactive),
COc1ccc(S(=O)(=O)NC2CC(C)(C)NC(C)(C)C2)c2ccccc12,-12% (inactive),
O=c1[nH]c(N/N=C/c2ccc(O)cc2)nc2ccccc12,,4610 nM (active)
CN(/N=C/c1ccc2c(c1)OCO2)c1ccccc1,,14600 nM (active)
Cn1c(C(=O)Nc2ccc3c(c2)OCCO3)cc2sccc21,,5800 nM (active)
Cn1c(=N)n(CC(=O)c2ccc(Cl)c(Cl)c2)c2ccccc21,,580 nM (active)
O=C(/C=C/c1ccco1)Nc1ccc2nn(-c3ccccc3)nc2c1,22.4% (inactive),
O=C(CC1NC2CCCCC2NC1=O)Nc1ccc2c(c1)OCO2 (stereo not drawn),9.38% (inactive),
COC(=O)c1sccc1N/N=C/c1cccc(OC)c1O,,146 nM (active)

Structure (SMILES),activation,Potency
COc1ccc(N2CCN(CC(=O)Nc3ccc(C)cc3)CC2)cc1,-1.56% (inactive),
COc1ccc2nc(SCc3ccccc3)nc(C)c2c1,,1460 nM (active)
CCOc1ccc(NS(=O)(=O)c2ccc(C(=O)NC3CCN(Cc4ccccc4)CC3)cc2)cc1,-2.08% (inactive),
O=C(CN1C(=O)NC2(CCCc3ccccc32)C1=O)c1ccc(F)cc1 (stereo not drawn),-10.9% (inactive),
CSC1=NCCN1C(=O)c1ccc(Br)o1,-91.1% (inactive),
O=C(c1ccc(N2CCN(S(=O)(=O)c3ccccc3)CC2)c([N+](=O)[O-])c1)N1CCOCC1,17.2% (inactive),
COc1ccc(-c2nnc(SCC(=O)/C(C#N)=C(\C)N)o2)cc1,,326 nM (active)
Cc1nc(SCC(=O)Nc2nccs2)c(C#N)c(C)c1C,,651 nM (active)
CCCCn1c(SCC(=O)N2CCCC2=O)nc2cc(S(N)(=O)=O)ccc21,-14.1% (inactive),
CN(C(=O)NC(=O)C1=C(N2CCOCC2)/C(=C/c2ccccc2)CC1)S(C)(=O)=O,32.3% (inactive),
N#CC1=C(N)N2C(=C(C#N)C13CCCCC3)SC1CCCCC12O (stereo not drawn),-17.2% (inactive),
Cc1cnc(C(=O)OCC(=O)c2csc(N3CCCCC3)n2)cn1,25% (inactive),
Cc1ccc(NC(=O)/C(Cl)=C/c2ccccc2)cc1C,,2060 nM (active)
Cn1cc(Cl)c(C(=O)Nc2nc3ccccc3s2)n1,,231 nM (active)
CCCCC(=O)N1CCCC(C)C1 (stereo not drawn),-10.4% (inactive),
O=C(Cn1cc(SCc2ccc(F)cc2)c2ccccc21)N1CCOCC1,-86.5% (inactive),
O=C(COC(=O)c1cn(-c2ccccc2)nc1-c1ccc(F)cc1)Nc1ncc(Cl)cc1Cl,21.9% (inactive),
O=C(NC(=S)Nc1ccccc1Br)C1CCCCC1,,20600 nM (active)
Cc1cc2nc(-c3ccc(SCC(=O)Nc4ccc(S(=O)(=O)NC5CC5)cc4)nc3)[nH]c2cc1C,,2310 nM (active)
